HT1080NT lethal = qHTS for induction of synthetic lethality in tumor cells producing 2HG: qHTS for the HT-1080-NT fibrosarcoma cell line | 360,000 compounds, 1.6% hits | Potency, µM (titrated, usually from 46.1 µM), usual class: cytotoxic | HT-1080-NT fibrosarcoma viability, CellTiter-Glo ATP luminescence, 48 h;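 also: NT is the 2HG producing partner of a matched IDH1 knockdown line; nearly all actives have a fitted effect of over 55% in size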
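Compounds were tested in concentration-response format on HT-1080-NT cells for 48 hours at 37 degrees C. Cell viability came from CellTiter-Glo luminescence; curves were classified by r2, response magnitude and activity.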
KB-3-1 tox = qHTS assay for MDR1-selective chemotherapeutics: Primary screen using the parental adenocarcinoma cell KB-3-1; KB-3-1 viability, CellTiter-Glo ATP luminescence, 72 h; Potency, µM (highest dose often 46.1 µM), actives largely listed as cytotoxic; 400,000 compounds, 1.4% hits; also: nearly all actives have a fitted effect of over 60% in size
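72 h, 37 °C compound treatment of KB-3-1 parental cells; CellTiter-Glo added, 10 min, luminescence read. Data corrected against DMSO-only plates and normalized before curve fitting.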
HT1080 IDH1KD tx = qHTS for induction of synthetic lethality in tumor cells producing 2HG: qHTS for the HT-1080-IDH1KD cell line. HT-1080 IDH1 knockdown viability, ATP luminescence, 48 h. Potency, µM (titrated, usually from 46.1 µM), actives largely listed as cytotoxic. 360,000 compounds, 2% hits
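In this qHTS, HT-1080 cells depleted of IDH1 are exposed for 48 h at 37 °C to compound titrations. Toxicity is scored from CellTiter-Glo luminescence, with DMSO as full viability and medium alone as none.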
MCF10A rereplic = A quantitative high throughput screen for small molecules that induce DNA re-replication in MCF 10a normal breast cells. Potency, µM (highest dose often 46.1 µM), hits mostly activators. AID 624296, 2012. MCF 10A DNA re-replication, Hoechst nuclear intensity, 48 h. 350,000 compounds, 2.9% hits; also: nearly all actives have a fitted effect of over 50% in size
KB-V1 MDR tox = qHTS assay for MDR1-selective chemotherapeutics: Primary screen using the drug-selected MDR subline cells KB-V1 | KB-V1 MDR cells viability, CellTiter-Glo, 72 h | Potency, µM (doses to about 46.1 µM), actives largely listed as cytotoxic | 400,000 compounds, 3.4% hits | AID 1347076, 2019; also: nearly all actives have a fitted effect of over 60% in size
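Following 72 h at 37 degrees C with compound, KB-V1 cell viability was read by CellTiter-Glo luminescence, medium being phenol-red-free DMEM plus 10% FBS; concentration-response parameters came from normalized, curve-fitted qHTS data.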
SW480 rerep = A quantitative high throughput screen for small molecules that induce DNA re-replication in SW480 colon adenocarcinoma cells; SW480 DNA re-replication, Hoechst DNA content imaging, 48 h; Potency, µM (doses to about 46.1 µM), actives largely listed as activators; 340,000 compounds, 1.8% hits; AID 624297, 2012; also: nearly all actives have a fitted effect of over 55% in size
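Hoechst fluorescence of nuclei (405 nm excitation, 500-530 nm emission) measured by plate-scanning imager after 48 hr compound exposure at 37 C; re-replication scored as increased number of nuclei with elevated intensity.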
A number is an active result; [ ] = another dose, or the depositor's remark. Compounds with a hit are over-represented: about 7.9% of the library has one in this group of screens. Calls follow the shape of the dose curve; as a rule, active = well fitted curve in the direction sought with a large enough effect; inconclusive = small, poorly fitted or top-dose-only effect, or another doubt; inactive = no such curve, though single readings can be large; an effect the other way counts as inactive or inconclusive.

For COCc1c(C(=O)N2CCN(c3ccccc3C)CC2)oc2ccccc12 the results were HT1080NT lethal inactive, KB-3-1 tox inactive, HT1080 IDH1KD tx inactive, MCF10A rereplic inactive, KB-V1 MDR tox 21µM and SW480 rerep inactive.
Screening COC(=O)c1cc(C(=O)N2CCN(c3ccccc3OC)CC2)cc([N+](=O)[O-])c1 returned HT1080NT lethal 0.33µM, KB-3-1 tox 1.2µM, HT1080 IDH1KD tx 0.33µM, MCF10A rereplic 1.2µM, KB-V1 MDR tox 1.3µM and SW480 rerep 2.1µM.
Screening CNC(=O)CC1C(=O)N(c2ccc(OC)cc2)C(=S)N1NC(=O)c1cccc(F)c1 (stereo not given) returned HT1080NT lethal inactive, KB-3-1 tox inactive, HT1080 IDH1KD tx inconclusive, MCF10A rereplic inconclusive, KB-V1 MDR tox inactive and SW480 rerep 2.31µM.
Screening CCOC(=O)C1(Cc2cccc(OC)c2)CCN(Cc2ccccc2OC)CC1 returned HT1080NT lethal inconclusive, KB-3-1 tox inactive, HT1080 IDH1KD tx inconclusive, MCF10A rereplic inactive, KB-V1 MDR tox inconclusive and SW480 rerep inactive.
Screening Cn1ccnc1C(=O)c1cc(SCC(=O)NCc2ccccc2)nc2ccccc12 returned HT1080NT lethal 10µM, KB-3-1 tox inconclusive, HT1080 IDH1KD tx inconclusive, MCF10A rereplic 15µM, KB-V1 MDR tox inconclusive and SW480 rerep inconclusive.
For CCc1ccc(N/C(SCc2cccc(F)c2)=C(/C#N)C(=O)NCc2ccco2)cc1 the results were HT1080NT lethal inactive[9.24 µM], KB-3-1 tox inactive, HT1080 IDH1KD tx inactive, MCF10A rereplic inactive, KB-V1 MDR tox inconclusive and SW480 rerep inconclusive.
O=C(c1ccc2c(c1)CCN2S(=O)(=O)c1ccccc1)N1CCN(c2cccc(Cl)c2)CC1 was read as KB-3-1 tox inactive and KB-V1 MDR tox inactive.
Screening CCCN(C(=O)c1cc(S(=O)(=O)N2CCN(CC)CC2)ccc1Cl)C1CCS(=O)(=O)C1 (stereo not given) returned HT1080NT lethal inactive, KB-3-1 tox inactive, HT1080 IDH1KD tx inactive, MCF10A rereplic inactive, KB-V1 MDR tox inactive and SW480 rerep inactive.
`COc1ccc2nc(NC(=O)c3cccc(OCc4c(C)noc4C)c3)sc2c1` gave HT1080NT lethal inconclusive, KB-3-1 tox 18µM, HT1080 IDH1KD tx inconclusive, MCF10A rereplic inactive, KB-V1 MDR tox 3.7µM and SW480 rerep inconclusive.
For O=C(CN(CCc1ccccc1)S(=O)(=O)c1ccccc1)NCc1ccc(Cl)cc1 the results were KB-3-1 tox inactive and KB-V1 MDR tox inactive.
Cc1ccc(NC(=O)CC(C)S(=O)(=O)c2ccc3c(c2)NC(=O)CO3)c(C)c1 (stereo not given) was read as KB-3-1 tox inactive and KB-V1 MDR tox inactive.
CCOCCn1ccc2c(OCC(=O)Nc3cccc([N+](=O)[O-])c3)cccc2c1=O was read as KB-3-1 tox inactive and KB-V1 MDR tox inactive.
O=C(CCCN1C(=O)/C(=C/c2cccc(Br)c2)SC1=S)Nc1ccccn1 was read as HT1080NT lethal inactive, KB-3-1 tox 5.8µM, HT1080 IDH1KD tx inactive, MCF10A rereplic inconclusive, KB-V1 MDR tox 15µM and SW480 rerep inconclusive.
`O=C(/C=C/c1ccccc1Cl)c1cccnc1` gave HT1080NT lethal inconclusive, KB-3-1 tox inactive, HT1080 IDH1KD tx inconclusive, MCF10A rereplic 5.8µM, KB-V1 MDR tox inconclusive and SW480 rerep inconclusive.
Screening CCc1cccc(Nc2c3c(nc4ncnn24)CCC3)c1 returned HT1080NT lethal inactive, KB-3-1 tox inactive, HT1080 IDH1KD tx inactive, MCF10A rereplic inactive, KB-V1 MDR tox 18µM and SW480 rerep inactive.
COc1cccc(-c2cnc(C(O)c3ccc(Cl)c(Cl)c3)[nH]2)c1 (stereo not given) was read as HT1080NT lethal inactive, KB-3-1 tox inactive, HT1080 IDH1KD tx inactive and KB-V1 MDR tox inactive.
`CCc1ccc(C(=O)CSc2nc3cc(S(=O)(=O)N4CCOCC4)ccc3n2CC)cc1` gave HT1080NT lethal inactive, KB-3-1 tox inactive, HT1080 IDH1KD tx inactive, MCF10A rereplic inactive, KB-V1 MDR tox 21µM and SW480 rerep inactive.
O=C(O)COc1ccc2c(c1)O/C(=C\c1ccco1)C2=O was read as HT1080NT lethal inactive, KB-3-1 tox inactive, HT1080 IDH1KD tx inactive, MCF10A rereplic inactive, KB-V1 MDR tox inconclusive and SW480 rerep inactive.
`CC1CCCN(C(C(=O)NC2CCCCC2)c2cc3c(cc2[N+](=O)[O-])OCO3)C1` (stereo not given) gave HT1080NT lethal inactive, KB-3-1 tox inconclusive, HT1080 IDH1KD tx inactive, MCF10A rereplic inactive, KB-V1 MDR tox 8.2µM and SW480 rerep inactive.
O=C(CN1CCOCC1)Nc1cccc(C(=O)Nc2cccc(C(F)(F)F)c2)c1 was read as HT1080NT lethal inactive, KB-3-1 tox inactive, HT1080 IDH1KD tx inactive, MCF10A rereplic inactive, KB-V1 MDR tox inactive and SW480 rerep inactive.
`CC(C)/C=C(/C(=O)c1ccc(Cl)cc1Cl)n1cncn1` gave HT1080NT lethal inactive, KB-3-1 tox inactive, HT1080 IDH1KD tx inactive, MCF10A rereplic inconclusive, KB-V1 MDR tox inactive and SW480 rerep inconclusive.
For CCOC(=O)c1c(-c2ccc(C)cc2)csc1NC(=O)CCSc1nnc2ccccn12 the results were HT1080NT lethal inactive, KB-3-1 tox inactive, HT1080 IDH1KD tx inactive, MCF10A rereplic inconclusive, KB-V1 MDR tox 16.4µM and SW480 rerep inactive.
For COc1ccccc1-c1c(C)[nH]n2c(=O)c(Cc3ccccc3)c(C)nc12 the results were HT1080NT lethal inactive, KB-3-1 tox inactive, HT1080 IDH1KD tx inactive, MCF10A rereplic inactive, KB-V1 MDR tox inactive and SW480 rerep inactive.
For O=C(CCN1CCCCCC1)Nc1ccc2c(c1)OCCO2 the results were HT1080NT lethal inactive, KB-3-1 tox inactive, HT1080 IDH1KD tx inactive, MCF10A rereplic inactive, KB-V1 MDR tox inactive and SW480 rerep inactive.
Cc1ccc2nc(NC(=O)CSc3cc(C)[nH]c(=O)n3)sc2c1 was read as KB-3-1 tox inactive and KB-V1 MDR tox inactive.
`Cc1csc(NC(=O)c2nc(-c3ccccc3)n(-c3ccccc3)n2)n1` gave HT1080NT lethal inactive, KB-3-1 tox inconclusive, HT1080 IDH1KD tx inactive, MCF10A rereplic inactive, KB-V1 MDR tox 10.3µM and SW480 rerep inactive.
For Cc1ccc(C(=O)/C=C/Nc2cccc(O)c2)cc1 the results were HT1080NT lethal inactive, KB-3-1 tox inactive, HT1080 IDH1KD tx inconclusive, MCF10A rereplic 23µM, KB-V1 MDR tox inactive and SW480 rerep inconclusive.
Screening COc1ccccc1N1CCN(CC(=O)Nc2ccc3c(c2)OCCO3)CC1 returned HT1080NT lethal inactive, KB-3-1 tox inactive, HT1080 IDH1KD tx inactive, MCF10A rereplic inactive, KB-V1 MDR tox inactive and SW480 rerep inactive.

Screening data (PubChem)
